A selection: hits, their analogues and other compounds. The true share with any hit is near 14%.
LmPK inh – qHTS Assay for Inhibitors of Leishmania Mexicana Pyruvate Kinase (LmPK); AID 1721, 2009; Q27686; Potency, µM (highest dose often 57.5 µM), actives largely listed as inhibitors; hit rate 0.37% among 290,000; purified LmPK, Kinase-Glo ATP luminescence, 1 h
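Purified LmPK (0.1 nM) converted ADP (0.1 mM) to ATP with PEP (0.5 mM) in imidazole buffer pH 7.2 with KCl and MgCl2, 1 h at room temperature. ATP was read by Kinase-Glo luminescence; data normalized to uninhibited and no-enzyme controls.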
Shiga toxin inh – A qHTS for Small Molecule Inhibitors of Shiga Toxin | Vero cells, Shiga toxin protein synthesis inhibition reporter | inhibition, % at 38.7 µM | hit rate 9.2% among 290,000; in the data active means inhibition mostly above about 28%, no sharp cut-off; inactive means mostly below about 43%
CHX counter – Cycloheximide Counterscreen for Small Molecule Inhibitors of Shiga Toxin. cell reporter, cycloheximide protein synthesis inhibition counterscreen. max response, %. hit rate 12% among 300,000. AID 2314, 2010; in the data active means max response mostly above about 13%, no sharp cut-off; inactive means mostly below about 14%; further: read at 38.3 µM for the half of the compounds with a filed dose
Giardia FBPA inh – qHTS Assay for Inhibitors of Fructose-1,6-bisphosphate Aldolase from Giardia Lamblia. A8B2U2. purified Giardia FBPA. Potency, µM (doses to about 59.6 µM), usual class: inhibitors. hit rate 0.71% among 290,000. AID 2451, 2010; further: nearly all actives have a fitted effect of over 55% in size
Target sequence (A8B2U2 whole entry, looked up): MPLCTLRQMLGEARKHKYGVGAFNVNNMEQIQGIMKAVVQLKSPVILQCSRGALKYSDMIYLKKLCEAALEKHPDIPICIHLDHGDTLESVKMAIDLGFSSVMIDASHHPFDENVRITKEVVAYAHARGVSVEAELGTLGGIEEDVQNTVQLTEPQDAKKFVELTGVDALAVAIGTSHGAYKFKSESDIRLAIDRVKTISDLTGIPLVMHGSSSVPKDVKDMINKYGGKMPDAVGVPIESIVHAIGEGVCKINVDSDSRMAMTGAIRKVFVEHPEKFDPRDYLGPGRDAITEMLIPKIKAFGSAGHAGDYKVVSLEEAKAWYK
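Giardia FBPA (40 nM reagent) was preincubated 10 min at RT with compound (up to 57.5 uM final), then substrate plus GAPDH/TPI/NAD/arsenate coupling system with diaphorase/resazurin was added; resorufin fluorescence (525/598 nm) was read after 20 min.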
NS1 inh – qHTS Assay for Inhibitors of Influenza NS1 Protein Function; hit rate 0.4% among 270,000; AID 2326, 2010; Potency, µM (doses to about 46.1 µM); calls by dose curve; further: actives are rising curves; nearly all actives have a fitted effect of over 50% in size
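S. cerevisiae expressing influenza A NS1, grown in glucose, washed, then diluted 1:100 into pH 6.0 -URA galactose medium with 23 nl compound. Growth recovery read as OD600; NS1-free strain serves as control.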
Numbers stand for hits; – = inactive; ? = inconclusive; · = no result given; [ ] = remark or other dose. Unless noted, the call rests on the fitted dose curve; in most records, active means well fitted curve in the direction sought with a large enough effect; inconclusive means small, poorly fitted or top-dose-only effect, or another doubt; inactive means no such curve, though single readings can be large; an effect the other way counts as inactive or inconclusive.

SMILES | LmPK inh | Shiga toxin inh | CHX counter | Giardia FBPA inh | NS1 inh
COCCn1nnnc1SCC(=O)c1ccccc1 | – | – | 14 | – | –
Cc1ccc(NC(=O)C(=O)NN)cc1 | – | – | – | – | –
Cc1cccc2c1cnn2C(=O)Nc1ccccc1Cl | – | 63 | 35 | – | –
COc1ccc(-c2cc(=NC(CC(C)C)C(=O)O)c3cc(C)ccc3o2)cc1 (stereo unspecified) | – | 100 | 30 | – | –
Nc1nc(N)nc(-c2ccc(Cl)cc2)n1 | – | – | 29 | – | –
Cc1nc(Nc2ccc(Cl)cc2)c2oc3ccccc3c2n1 | – | – | – | – | –
O=C(N/N=C/c1cccc(Oc2ccccc2)c1)c1ccccc1Br | – | – | – | ? | –
CNS(=O)(=O)c1cccc(C(=O)NNC(=O)c2ccc(COc3ccccc3)cc2)c1 | – | – | – | – | –
CCOC(=O)c1c(NC(=S)Nc2cc([N+](=O)[O-])ccc2OC)sc2c1CCCCC2 | – | – | – | – | –
Cc1nc2ccc(N=NC3=C(O)CC(C)(C)CC3=O)cc2s1 | – | 110 | 96 | – | –
CCCCCCCCCCCCC/C=C/[C@@H](O)[C@H](CO)NC(=O)CCCCC | · | – | – | – | ·
CCC[C@@H]1NC(=O)[C@@H](NC(C)=O)CSSC[C@@H](C(N)=O)NC(=O)CNC(=O)[C@H](Cc2c[nH]c3ccccc23)NC(=O)[C@H](CCCN=C(N)N)NC(=O)[C@H](Cc2ccc3ccccc3c2)NC(=O)[C@H](Cc2cnc[nH]2)NC(=O)[C@H](CCCN=C(N)N)NC1=O | · | – | – | – | ·
Oc1sc(C=Nc2ccc(F)cc2)c2ccccc12 | – | 13 | 57 | – | –
CCN(CC)S(=O)(=O)c1ccc2oc(SCc3ccc(F)cc3)nc2c1 | – | – | 12 | – | –
Cn1c(SCc2ccccc2)nnc1-c1c[nH]c2ccccc12 | – | 48 | 21 | – | –
Cn1c(SCc2cccc(F)c2)nnc1-c1ccccn1 | – | 58.1 | 36.0 | – | –
C=CCCN(C(C)C(=O)OC)S(=O)(=O)c1ccccc1Br (stereo unspecified) | · | – | – | – | ·
Fc1cccc(/C=N/Nc2cc(N3CCOCC3)ncn2)c1 | – | 25 | 23 | – | –
CC(C)NC(=O)CSc1nc(N)c(NC(=O)c2ccco2)c(=O)[nH]1 | – | – | – | – | ·
O=C(CSc1cccc[n+]1[O-])Nc1cccc(Oc2ccccc2)c1 | – | – | 21 | – | ·
CC(=O)N1N=C(c2cccs2)CC1c1ccc(Br)cc1 (stereo unspecified) | – | – | 32 | – | –
O=C(CN1C(=O)C2C3C=CC(C3)C2C1=O)NCCC1=CCCCC1 (stereo unspecified) | – | – | 22 | – | –
CN1CCN(c2nc(-c3cccc(C#N)c3)nc3ccccc23)CC1 | · | · | · | – | ·
Cc1nc2ccccc2c(=O)n1/N=C/c1ccc(F)cc1 | – | – | – | – | –
c1ccc(-c2ccc(CN3CCSCC3)cc2)cc1 | – | 77 | 25 | ? | –
SMILES | LmPK inh | Shiga toxin inh | CHX counter | Giardia FBPA inh | NS1 inh
O=C(Nc1ccc(Cl)cn1)c1ccc2[nH]c(=O)c(=O)[nH]c2c1 | – | – | 12 | – | –
COc1ccc(NC(=O)CSc2ccccc2)c(OC)c1 | – | 83 | 43 | – | –
COc1ccc(Oc2ccc(N/C=C3\CCCC3=O)cc2)cc1 | – | – | – | – | –
c1ccc2c(c1)CCN(C1=Nc3cccc4cccc1c34)C2 | – | 49 | 35 | ? | ·
CCCC(=O)Nc1cccc(-c2cn3cccnc3n2)c1 | – | – | 23 | – | ·
O=C(Nc1ccc(-c2cnco2)cc1)c1ccc(Cl)cc1 | – | – | – | – | –
COc1cc(C(=O)O/N=C(\N)c2ccc([N+](=O)[O-])cc2)cc(OC)c1OC | – | – | – | – | –
Cc1cc(=O)oc2cc(OC(=O)c3cncc(Br)c3)ccc12 | – | – | – | – | ·
O=C(N/N=C/c1ccccc1)c1[nH]ncc1Br | 12.6µM | 109.8 | 43.5 | – | ·
O=C(N/N=C/c1ccncc1)c1cc(-c2ccc(Br)s2)[nH]n1 | – | – | 32 | – | –
O=C1c2ccccc2C(=O)N1CC(O)Cn1nnc2ccccc21 (stereo unspecified) | – | – | – | – | –
CN(CCCCCC(=O)/C=N/O)Cc1ccccc1 | – | – | – | – | –
COc1ccc(C(=O)Nc2nc(N)n(-c3ccccc3)n2)cc1 | – | – | – | – | –
Cn1cc(C(=O)NS(=O)(=O)Nc2ccc(Br)cn2)c2ccccc21 | – | 22 | 26 | – | –
Cc1cccc(C(=O)N2CCCC(CCC(=O)N3CCN(c4ccccn4)CC3)C2)c1C (stereo unspecified) | – | – | – | · | –
O=C(CSc1ccccc1)Nc1ccc2c(c1)C(=O)NC2=O | – | – | – | – | –
Cc1cc(=O)n(C(NC(=O)c2ccccc2)C(=O)c2ccccc2)cn1 (stereo unspecified) | – | – | 18.6 | – | –
C/C(=N/NC(=O)CN1CCN(Cc2ccccc2Cl)CC1)c1cccnc1 | – | – | – | – | –
CCCN1C(=O)/C(=C/c2ccc(N3CCOCC3)cc2)NC1=S | – | – | – | – | ·
COc1cc(=O)n(C)c2c(OCC3OC(C)(C)OC3(C)C)cccc12 (stereo unspecified) | – | – | 9.7 | – | –
OCc1ccncc1.OCc1ccncc1.[Cl][Pt]([Cl])([Cl])[Cl] | · | · | · | · | –
O=C(c1cc2nc(-c3ccco3)cc(C(F)(F)F)n2n1)N1CCCc2ccccc21 | – | – | – | ? | –
Nc1nc(SCc2ccc(Cl)cc2Cl)n[nH]1 | – | – | 21 | – | –
Cc1cccc(OCC(=O)NCc2ccc(F)cc2)c1 | – | · | – | – | –
Cc1nnc(SCC(=O)Nc2nc(-c3ccc(F)cc3)cs2)[nH]c1=O | – | – | 21 | – | –
SMILES | LmPK inh | Shiga toxin inh | CHX counter | Giardia FBPA inh | NS1 inh
Cc1nnc(SCC(=O)N2CCCc3ccccc32)[nH]c1=O | – | – | 23.1 | – | –
Cc1nnc(NC(=O)c2cc3n(n2)C(C(F)(F)F)CC(C2CC2)N3)s1 (stereo unspecified) | – | – | – | – | –
CC(C)CNC(=O)CCCc1ccccc1 | – | 34.7 | 43.3 | – | –
O=C(Cn1c(=O)n(CCc2c[nH]c3ccccc23)c(=O)c2cccnc21)Nc1ccccc1F | – | – | – | – | –
O=C(C[n+]1ccccn1)c1ccccc1 | – | 40 | 15 | – | ?
CCOc1ccc(Br)cc1C(=O)N/N=C/c1cccnc1 | – | – | – | – | –
O=C(CC1(O)C(=O)Nc2ccccc21)c1cccc(-n2cccc2)c1 (stereo unspecified) | – | – | – | – | –
C(=N\N=C\c1ccccc1)/c1ccccc1 | – | 132 | 55 | – | –
Cc1cccnc1NC(=O)Nc1cccs1 | – | – | – | – | –
Cc1nc(CS(=O)(=O)c2ccccc2)cc(Sc2ccc(Cl)cc2Cl)n1 | – | 68 | 17 | – | –
COC(=O)c1ccc(NC(=O)Nc2ccccc2C)cc1 | – | 73 | 23 | – | ·
COc1ccc(C(=O)c2sc(Nc3ccc(NC(C)=O)cc3)nc2C)cc1 | – | – | – | – | –
CN(C)c1nc(N)nc(-c2nc3ccccc3s2)n1 | – | 101 | 39 | – | –
Cc1ccc(-c2nn3c(=O)c(C)nnc3s2)cc1 | – | – | 26.7 | – | –
CC(=O)c1ccc(N2Cc3ccccc3C2=NC(=O)c2cccs2)cc1 | – | 60 | 26 | – | –
O=C(/C=C/c1ccco1)NC1CCCC1 | – | – | – | – | –

High-throughput results deposited in PubChem by National Center for Advancing Translational Sciences (NCATS).
